Data as given in PubChem BioAssay (EPA / NIEHS).
Calls of active or inactive are those of the source. How the source made its calls: active means hit-call score of the fitted dose curve at least 0.9, where 1 is the maximum; inactive means score below 0.9.

Key:
[1] = read-out: Macrophage colony-stimulating factor (MCSF), CSF1 (gene 1435); assay: BSK_CASM3C_MCSF: BioMAP Diversity Plus: CASM3C Assay for Macrophage colony-stimulating factor (MCSF) Biomarker Activity (AID 2283044); conditions: primary human coronary artery smooth muscle cells; actives raise or lower the signal;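 further: M-CSF protein amount quantified by ELISA after 24 h exposure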
[2] = read-out: Low-density lipoprotein receptor (LDLR), LDLR (gene 3949); assay: BSK_CASM3C_LDLR: BioMAP Diversity Plus: CASM3C Assay for Low-density lipoprotein receptor (LDLR) Biomarker Activity (AID 2283045); conditions: primary human coronary artery smooth muscle cells; actives raise or lower the signal;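 further: LDLR protein level on the cell surface quantified by ELISA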
[3] = read-out: Monocyte Chemoattractant Protein-1 (MCP1), CCL2 (gene 6347); assay: BSK_CASM3C_MCP1: BioMAP Diversity Plus: CASM3C Assay for Monocyte Chemoattractant Protein-1 (MCP1) Biomarker Activity (AID 2283046); conditions: primary human coronary artery smooth muscle cells; actives raise or lower the signal;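 further: MCP-1 level quantified by ELISA 24 h after dosing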
[4] = BSK_CASM3C_Proliferation: Cell Proliferation Assessment in the BioMAP Diversity Plus: CASM3C Assay (AID 2283047); conditions: primary human coronary artery smooth muscle cells;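 further: sulforhodamine B total protein stain as relative cell number at 560 nm; sub-confluent cells exposed 48 h before staining; fitted both ways against DMSO so gain or loss of cell number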
[5] = read-out: Monokine induced gamma interferon (MIG), CXCL9 (gene 4283); assay: BSK_CASM3C_MIG: BioMAP Diversity Plus: CASM3C Assay for Monokine induced gamma interferon (MIG) Biomarker Activity (AID 2283048); conditions: primary human coronary artery smooth muscle cells; actives raise or lower the signal;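 further: MIG protein level measured by ELISA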
[6] = read-out: serum amyloid A (SAA), SAA1 (gene 6288); assay: BSK_CASM3C_SAA: BioMAP Diversity Plus: CASM3C Assay for serum amyloid A (SAA) Biomarker Activity (AID 2283049); conditions: primary human coronary artery smooth muscle cells; actives raise or lower the signal;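 further: SAA protein level quantified by ELISA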
[7] = BSK_CASM3C_SRB: Viability Assessment in the BioMAP Diversity Plus: CASM3C Assay (AID 2283050); conditions: primary human coronary artery smooth muscle cells
[8] = read-out: Thrombomodulin, THBD (gene 7056); assay: BSK_CASM3C_Thrombomodulin: BioMAP Diversity Plus: CASM3C Assay for Thrombomodulin Biomarker Activity (AID 2283051); conditions: primary human coronary artery smooth muscle cells; actives raise or lower the signal;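 further: thrombomodulin protein level measured by ELISA 24 h after dosing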
[9] = read-out: Tissue Factor, F3 (gene 2152); assay: BSK_CASM3C_TissueFactor: BioMAP Diversity Plus: CASM3C Assay for Tissue Factor Biomarker Activity (AID 2283052); conditions: primary human coronary artery smooth muscle cells; actives raise or lower the signal;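 further: cell surface tissue factor protein level read by ELISA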
[10] = read-out: Interferon-gamma inducible Protein 10 (IP10), CXCL10 (gene 3627); assay: BSK_hDFCGF_IP10: BioMAP Diversity Plus: hDFCGF Assay for Interferon-gamma inducible Protein 10 (IP10) Biomarker Activity (AID 2283053); conditions: primary human foreskin fibroblasts; actives raise or lower the signal
Summary of the method: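 Primary human foreskin fibroblasts exposed to chemicals for 24 h. IP-10 measured by ELISA; changes fitted bidirectionally against DMSO baseline.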

[11] = read-out: Urokinase-type plasminogen activator receptor (uPAR), PLAUR (gene 5329); assay: BSK_CASM3C_uPAR: BioMAP Diversity Plus: CASM3C Assay for Urokinase-type plasminogen activator receptor (uPAR) Biomarker Activity (AID 2283054); conditions: primary human coronary artery smooth muscle cells; actives raise or lower the signal;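 further: cell-surface uPAR protein level quantified by ELISA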
[12] = read-out: Vascular cell adhesion molecule 1 (VCAM1), VCAM1 (gene 7412); assay: BSK_CASM3C_VCAM1: BioMAP Diversity Plus: CASM3C Assay for Vascular cell adhesion molecule 1 (VCAM1) Biomarker Activity (AID 2283055); conditions: primary human coronary artery smooth muscle cells; actives raise or lower the signal;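 further: VCAM-1 protein level quantified by ELISA on the cells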
[13] = read-out: Collagen III, COL3A1 (gene 1281); assay: BSK_hDFCGF_CollagenIII: BioMAP Diversity Plus: hDFCGF Assay for Collagen III Biomarker Activity (AID 2283056); conditions: primary human foreskin fibroblasts; actives raise or lower the signal
Summary of the method: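 Response relative to DMSO, fitted in both directions, reflects ELISA-measured collagen III in human primary skin fibroblasts 24 h after compound addition.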

[14] = read-out: Epidermal growth factor receptor (EGFR), EGFR (gene 1956); assay: BSK_hDFCGF_EGFR: BioMAP Diversity Plus: hDFCGF Assay for Epidermal growth factor receptor (EGFR) Biomarker Activity (AID 2283057); conditions: primary human foreskin fibroblasts; actives raise or lower the signal
Summary of the method: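 Primary human foreskin fibroblasts (hDFCGF system), sampled 24 h after dosing; EGFR quantified by ELISA. Bidirectional fit relative to DMSO baseline; SRB total-protein staining in parallel cultures for cytotoxicity.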

[15] = read-out: Interleukin-8 (IL8), CXCL8 (gene 3576); assay: BSK_hDFCGF_IL8: BioMAP Diversity Plus: hDFCGF Assay for Interleukin-8 (IL8) Biomarker Activity (AID 2283058); conditions: primary human foreskin fibroblasts; actives raise or lower the signal
Summary of the method: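 Fibroblast monolayers (human foreskin, hDFCGF) received test chemical for 24 h before ELISA detection of IL-8; either increases or decreases relative to DMSO count as activity.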

[16] = BSK_hDFCGF_Proliferation: Cell Proliferation Assessment in the BioMAP Diversity Plus: hDFCGF Assay (AID 2283059); conditions: primary human foreskin fibroblasts;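 further: curves fitted for both rise and fall of signal versus DMSO baseline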
Summary of the method: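 Primary human foreskin fibroblasts, sub-confluent; […]; 10% TCA fix, 0.1% SRB stain, A560 total protein. Gain/loss fitted bidirectionally vs DMSO control.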

[17] = read-out: Macrophage colony-stimulating factor (MCSF), CSF1 (gene 1435); assay: BSK_hDFCGF_MCSF: BioMAP Diversity Plus: hDFCGF Assay for Macrophage colony-stimulating factor (MCSF) Biomarker Activity (AID 2283060); conditions: primary human foreskin fibroblasts; actives raise or lower the signal
Summary of the method: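 fibroblasts (human foreskin, primary), 24 h post-dose; M-CSF by ELISA; bidirectional fit, DMSO = baseline.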

[18] = BSK_hDFCGF_SRB: Viability Assessment in the BioMAP Diversity Plus: hDFCGF Assay (AID 2283061); conditions: primary human foreskin fibroblasts;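 further: cells exposed to compound for 24 h before the read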
Summary of the method: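 SRB-based viability read on primary human skin fibroblasts at 24 h: TCA fixation, 0.1% dye, 560 nm. Gain or loss of signal is fitted against the DMSO negative control.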

[19] = read-out: TIMP metallopeptidase inhibitor 1 (TIMP1), TIMP1 (gene 7076); assay: BSK_hDFCGF_TIMP1: BioMAP Diversity Plus: hDFCGF Assay for TIMP metallopeptidase inhibitor 1 (TIMP1) Biomarker Activity (AID 2283062); conditions: primary human foreskin fibroblasts; actives raise or lower the signal
Summary of the method: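 Bidirectional curve fitting against DMSO baseline yielded this endpoint, based on ELISA detection of TIMP-1 in primary human foreskin fibroblasts exposed to compound for 24 h.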

[20] = read-out: Monokine induced gamma interferon (MIG), CXCL9 (gene 4283); assay: BSK_hDFCGF_MIG: BioMAP Diversity Plus: hDFCGF Assay for Monokine induced gamma interferon (MIG) Biomarker Activity (AID 2283063); conditions: primary human foreskin fibroblasts; actives raise or lower the signal
Summary of the method: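 Endpoint derived by bidirectional fitting relative to DMSO; MIG quantified via ELISA in primary human foreskin fibroblasts harvested 24 h after dosing.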

Measured: AC50

O=[N+]([O-])c1cccc2ccccc12
active: [11] 20 µM
inactive: all other assays above

N#Cc1cccnc1
inactive: all assays above

CC(C=O)Cc1ccc2c(c1)OCO2 (stereo not given)
inactive: all assays above

CN(C)C(=S)S
active: [4] 791 nM | [10] 18 µM | [13] 3.97 µM | [15] 30.9 µM | [16] 14.6 µM | [17] 14.2 µM | [18] 27.1 µM | [19] 13 µM | [20] 21.6 µM
inactive: all other assays above

C=CC(Cl)CCl (stereo not given)
active: [3] 0.0777 µM | [12] 921 nM | [16] 20.4 µM
inactive: all other assays above

O=[N+]([O-])c1ccc(Nc2ccccc2)cc1
inactive: all assays above

O=C1C=CC(=O)c2ccccc21
inactive: [14] | [15]
active: [1] 5.16 µM | [2] 10.8 µM | [3] 8.9 µM | [4] 474 nM | [5] 30.1 µM | [6] 3.37 µM | [7] 8.33 µM | [8] 34.1 µM | [9] 6.75 µM | [10] 1.55 µM | [11] 4.99 µM | [12] 3840 nM | [13] 1.27 µM | [16] 0.905 µM | [17] 1.17 µM | [18] 1.63 µM | [19] 2.41 µM | [20] 1.68 µM

Cc1cc(Cl)ccc1N
active: [16] 5.13 µM
inactive: all other assays above

Cc1ccc(OP(=O)(Oc2ccc(C)cc2C)Oc2ccc(C)cc2C)c(C)c1
active: [1] 0.0882 µM | [14] 3.88 µM | [16] 4.72 µM | [17] 5.48 µM | [18] 4.22 µM
inactive: all other assays above
